This note sets out measurements from article PMC8384837, “Expanding the binding specificity for RNA recognition by a PUF domain”.

In the first assay the target is PUM1 PUF domain R5-PRG (Homo sapiens, UniProt Q14671 828-1176, C1007P;Q1011G). As to the kind of experiment: yeast three-hybrid, YBZ-1, SC-Leu-His + 0.5 mM 3-AT, 4 days. Particulars: tags: N-Gal4 AD-HA kept; label: inside an RPR1-promoter hybrid RNA with tandem MS2 sites; ssRNA. Put shortly:
(§1)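 Pumilio-1 PUF domain libraries, randomized at the three base-contacting residues of each repeat, were co-expressed with matching RNA elements from a centromeric plasmid in strain YBZ-1, which carries a LexA–MS2 coat fusion and a HIS3 reporter. Transformants grew for four days on SC-Leu (input) or on SC-Leu-His + 0.5 mM 3-AT (selection), and the repeat regions were PCR-amplified and Illumina-sequenced. The interaction score is the log change in variant frequency from input to selection. That logarithm is base 2, with a pseudocount of 1 where a variant was absent.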
As to “GGCUAGAACUAGUGGAUCCCCCGGCGCCCGGCGGCUCGAGCCCGGGUAAGUGUCAAUAGUCUGCAUGCCGCCGGGCGCCAUGCCUGCAGGUCGACUCUAGAAAACAUG”, the binding signal was 1.67 log2 enrichment (interaction score).
On the same count and under the same terms, to “GGCUAGAACUAGUGGAUCCCCCGGCGCCCGGCGGCUCGAGCCCGGGUAAGUGUGAAUAGUCUGCAUGCCGCCGGGCGCCAUGCCUGCAGGUCGACUCUAGAAAACAUG” belongs 2.67 log2 enrichment (interaction score).
The same measure, in the same setting: to “GGCUAGAACUAGUGGAUCCCCCGGCGCCCGGCGGCUCGAGCCCGGGUAAGUGUAAAUAGUCUGCAUGCCGCCGGGCGCCAUGCCUGCAGGUCGACUCUAGAAAACAUG” belongs 3.3 log2 enrichment (interaction score); to “GGCUAGAACUAGUGGAUCCCCCGGCGCCCGGCGGCUCGAGCCCGGGUAAGUGUUAAUAGUCUGCAUGCCGCCGGGCGCCAUGCCUGCAGGUCGACUCUAGAAAACAUG”, 3.9 log2 enrichment (interaction score).

The next assay concerns the target PUM1 PUF domain R5-RRV (Homo sapiens, UniProt Q14671 828-1176, C1007R;Q1011V). The description is as above. The conditions noted are these: tags: N-Gal4 AD-HA kept; label: inside an RPR1-promoter hybrid RNA with tandem MS2 sites; ssRNA. A digest of the protocol: as §1
For the sequence “GGCUAGAACUAGUGGAUCCCCCGGCGCCCGGCGGCUCGAGCCCGGGUAAGUGUCAAUAGUCUGCAUGCCGCCGGGCGCCAUGCCUGCAGGUCGACUCUAGAAAACAUG”, the binding signal is 4.84 log2 enrichment (interaction score).
As to “GGCUAGAACUAGUGGAUCCCCCGGCGCCCGGCGGCUCGAGCCCGGGUAAGUGUGAAUAGUCUGCAUGCCGCCGGGCGCCAUGCCUGCAGGUCGACUCUAGAAAACAUG”, the binding signal is 1.41 log2 enrichment (interaction score).
On to “GGCUAGAACUAGUGGAUCCCCCGGCGCCCGGCGGCUCGAGCCCGGGUAAGUGUAAAUAGUCUGCAUGCCGCCGGGCGCCAUGCCUGCAGGUCGACUCUAGAAAACAUG”, for which the binding signal was 2.01 log2 enrichment (interaction score).
Same read-out and setting: to “GGCUAGAACUAGUGGAUCCCCCGGCGCCCGGCGGCUCGAGCCCGGGUAAGUGUUAAUAGUCUGCAUGCCGCCGGGCGCCAUGCCUGCAGGUCGACUCUAGAAAACAUG” belongs 4.92 log2 enrichment (interaction score).
